Screening results from PubChem.
Ba/F3 V617F tox – lowers viability of Ba/F3 cells expressing EpoR and JAK2V617F. ATP luminescence. inhibition, % at 5.6 µM. 220,000 compounds, 1.1% hits;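 active = inhibition above the campaign mean plus 3 SD over all tested compounds, cut at about 24% in these data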;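 also: cytokine-independent growth of Ba/F3 cells driven by EpoR plus mutant JAK2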
KLF5 inh – inhibitors of KLF5 expression; DLD-1 KLF5 promoter-luciferase reporter, luminescence; inhibition, % at 5 µM; 290,000 compounds, 0.23% hits;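 active = inhibition above a per-plate limit of that plate's mean compound inhibition plus 3 SD, cut at about 60% in these data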;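 also: higher means less KLF5 promoter-driven luciferase light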
BaF3 parental – parental Ba/F3 viability inhibition as JAK2V617F counter-screen; CellTiter-Glo ATP luminescence; inhibition, % at 5.6 µM; 220,000 compounds, 1.1% hits;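 active = inhibition above a per-campaign cutoff, the mean inhibition of all tested compounds plus 3 SD, cut at about 27% in these data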
IEC-6 tox – kills IEC-6 intestinal cells in KLF5 counter-screen. 290,000 compounds, 0.78% hits. inhibition, % at 5 µM. IEC-6 cytotoxicity, luminescence viability; in the data active = inhibition above about 22%
APP transl inh – APP translation inhibition; SH-SY5Y APP 5'UTR-luciferase reporter, luminescence; inhibition, % at 2 µM; 190,000 compounds, 0.82% hits; AID 1285;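 active = inhibition above a set limit, derived from the sample mean plus 3 SD, cut at about 45% in these data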
aSyn 5UTR inh – 5' untranslated region of α-synuclein, MLPCN primary screen; alpha-synuclein 5'UTR reporter, inhibitor activity; inhibition, % (tested at 7.5 µM); 300,000 compounds, 0.82% hits; in the data active = inhibition above about 60%;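 also: H4 neuroglioblastoma cells stably carrying SNCA 5'UTR luciferase fusion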
Numbers stand for hits; – = inactive; · = no result given. A selection: hits, their analogues and other compounds. The true share with any hit is near 2.2%.

SMILES	Ba/F3 V617F tox	KLF5 inh	BaF3 parental	IEC-6 tox	APP transl inh	aSyn 5UTR inh
Cc1ccc2nc(C)c(C(=O)NN=C3CCCCCC3)n2c1	–	–	–	–	84	–
COCC1CCCN(C(=O)c2ccc3oc(Cc4ccc(Cl)cc4)nc3c2)C1 (centres undefined)	·	–	·	–	·	–
Cc1cccc2cc(C#N)c(SCC#N)nc12	–	–	–	–	–	85
CCOC(=O)Cn1c2c(c(=N)c3c1CCC3)CCC2	–	–	–	–	–	–
c1ccc(-n2nnc3c(N4CCOCC4)ncnc32)cc1	–	–	–	–	–	75
CC(=O)Nc1ccc(S(=O)(=O)n2cnc3cc(C)c(C)cc32)cc1	–	–	29	–	–	–
CCC(C)OC(=O)C[N+](C)(C)CCOC1CC2CCC1(C)C2(C)C (centres undefined)	82	–	74	–	–	–
COC(=O)CCC(=O)NC(=S)Nc1sc(C)c(C)c1C(N)=O	75.0	–	71.3	40.5	93.9	89.5
O=C(/C=C1\NC2(CCCC2)Cc2ccccc21)C(=O)N/N=C/c1ccccc1O	–	–	–	–	67	74
COc1cccc(/C=N/NC(=O)CNC(=O)c2ccc3c(c2)OCCO3)c1O	–	–	–	–	–	–
O=C(Nc1cccc(S(=O)(=O)N2CCCCCC2)c1)C1CCN(C(=O)c2ccc(F)cc2)CC1	·	·	·	·	·	–
Cc1ccc(C(=O)N/C(=C\c2ccc(-c3ccccc3[N+](=O)[O-])o2)C(=O)NCCCN2CCOCC2)cc1	·	–	·	–	·	71
CCCc1nnc(NC(=O)CCC(=O)NCCc2ccc(OC)c(OC)c2)s1	–	–	–	–	73	–
CC(=O)/C=C1\N(C)c2ccc(C)cc2C1(C)C	42	–	39	–	–	–
Cc1ccc2nc(Cl)c(-c3ccccc3)cc2c1	·	·	·	·	·	74
CCOc1ccc(S(=O)(=O)N2CCCC(C(=O)Nc3cccc(C)c3)C2)cc1 (centres undefined)	·	–	·	–	·	–
COc1cccc(CNC(=O)Cn2ncc3c(=O)oc4ccccc4c32)c1	61	–	62	–	·	–
Cc1ccc(NC(=O)c2ccc(OCC3CCCO3)cc2)nc1 (centres undefined)	·	·	·	·	·	–
N#Cc1ccc(NC(=O)Nc2ccc(Oc3ccc(NC(=O)Nc4ccc(C#N)cc4)cc3)cc2)cc1	–	–	–	–	·	74
CCOC(=O)N1CCN(C(=O)CSC2=NS(=O)(=O)c3cc(F)ccc3N2)CC1	·	·	·	·	·	–
CCOc1ccc(C(=O)O/N=C(\N)c2ccccn2)cc1	·	–	·	–	·	62
CCCCc1ccc(NC(=O)CSC2=C(C#N)C(c3ccco3)C3=C(CCCC3=O)N2)cc1 (centres undefined)	–	–	–	–	–	–
Cc1ccc(C(=O)c2cccc(N)c2)cc1C	–	–	–	–	49	82
CC(C)(C)NC(=O)NC(=O)CSc1nnc(COc2ccccc2Cl)o1	–	–	–	–	–	–
CC(C)n1cc(CN2CCC(Oc3ccc(C(=O)N4CCCCC4)cc3)CC2)cn1	·	–	·	–	·	–
SMILES	Ba/F3 V617F tox	KLF5 inh	BaF3 parental	IEC-6 tox	APP transl inh	aSyn 5UTR inh
O=C(COc1coc(CN2CCc3ccccc3C2)cc1=O)Nc1ccc(F)cc1F	·	·	·	·	·	–
COc1ccc(N2CC(C(=O)NC3CCSC3=O)CC2=O)cc1 (centres undefined)	·	–	·	–	·	–
O=C1[C@@H]2Cc3c([nH]c4ccccc34)C(c3ccccc3)N2C(=O)CN1C1CC1 (some centres undefined)	·	–	·	–	·	–
COc1cc(/C=C2\SC(=S)N(CCC(=O)Nc3ccccc3)C2=O)cc(OC)c1OC	–	–	–	–	–	–
CCSc1nnc(NC(=O)c2cnccn2)s1	·	·	·	·	·	–
COc1ccc(-c2csc(NC(=S)NC(=O)/C=C/c3ccc(C(C)C)cc3)n2)cc1OC	·	–	·	–	·	–
COc1ccc(NC(=O)CCNS(=O)(=O)c2ccccc2F)cc1S(N)(=O)=O	·	–	·	–	·	–
NC(=S)N/N=C/c1cccc(O)c1O	–	–	–	–	–	–
COc1ccc(C(C)NCCC(c2ccc(OC(C)C)cc2)c2ccccc2OC)cc1 (centres undefined)	·	–	·	–	·	93
Cc1cccc(N2CCN(C(=O)C3CC(=O)N(C4CCCC4)C3)CC2)c1C (centres undefined)	·	–	·	–	·	–
COc1nc(N=C(N)N)nc2ccc(C)cc12	55	–	56	–	–	–
COc1cc(/C=C2\COC/C(=C\c3cc(OC)c(OC)c(OC)c3)C2=O)cc(OC)c1OC	99	–	105	–	·	103
